Screens from PubChem BioAssay.
ALR inh: inhibitors of human sulfhydryl oxidase ALR. purified ALR, DTT oxidation, H2O2 HRP-luminol luminescence. actives 3.8% (n = 290,000). AID 485317. P55789. inhibition, % (concentration not given with the values);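 active = mean replicate inhibition above about 79%, with every replicate also reaching it, limit read from the data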
Target sequence (P55789 whole entry, looked up): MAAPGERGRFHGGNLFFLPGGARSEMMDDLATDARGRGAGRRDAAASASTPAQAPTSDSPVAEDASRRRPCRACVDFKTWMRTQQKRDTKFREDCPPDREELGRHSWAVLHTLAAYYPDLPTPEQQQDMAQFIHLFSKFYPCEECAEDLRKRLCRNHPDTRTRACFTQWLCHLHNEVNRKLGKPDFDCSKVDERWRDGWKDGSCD
Rce1 inhib: inhibitors of yeast Ras-converting enzyme | yeast membranes, quenched prenylated peptide cleavage fluorescence | calls only | actives 0.27% (n = 290,000) | AID 2563;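 active = fall in fluorescence gain of 50% or more versus controls, with final raw signal at or below 3038400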;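 note: plate controls were neutral control wells for no effect and wells lacking membranes for full effect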
Rtt109 Vps75: blocks Candida albicans Rtt109/Vps75 acetyltransferase activity; Q5AAJ8; purified Rtt109/Vps75, ThioGlo CoA-SH fluorescence, 4 h; inhibition, % at 34.9 µM; actives 0.16% (n = 330,000); AID 540336;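 active = inhibition of at least 50% in every replicate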
Target sequence (Q5AAJ8 whole entry, looked up): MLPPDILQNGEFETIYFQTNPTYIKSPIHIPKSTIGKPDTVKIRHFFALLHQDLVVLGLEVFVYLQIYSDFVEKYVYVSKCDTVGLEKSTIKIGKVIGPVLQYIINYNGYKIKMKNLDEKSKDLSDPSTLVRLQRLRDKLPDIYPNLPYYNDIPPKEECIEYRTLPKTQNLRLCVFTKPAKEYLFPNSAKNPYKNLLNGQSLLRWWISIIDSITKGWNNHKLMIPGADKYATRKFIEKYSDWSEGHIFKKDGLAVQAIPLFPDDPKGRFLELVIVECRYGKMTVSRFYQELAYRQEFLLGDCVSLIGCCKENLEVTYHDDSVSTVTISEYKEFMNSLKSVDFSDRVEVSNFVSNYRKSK
GRK2 inh: blocks RNA aptamer binding to human GRK2; AID 488847; inhibition of aptamer binding, % at 10 µM; actives 0.59% (n = 330,000); bead flow cytometry, FAM-aptamer displacement from GRK2; P25098;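 active = inhibition of aptamer binding above 40%, roughly 3 SD of noise, on plates passing a quality check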;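 note: median bead fluorescence of bound FAM aptamer so fluorescent compounds give negative values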
HDAC3 inhib: human HDAC3 inhibition; recombinant HDAC3, fluorogenic peptide/trypsin coupled, fluorescence; actives 0.15% (n = 320,000); inhibition, % at 8.3 µM; in the data active = inhibition above about 26%, passing the limit was not always enough
Efflux pump inh: blocks antifungal efflux pumps in multiplex yeast assay. AID 485275. inhibition, % at 10 µM. S. cerevisiae Candida pump triplex, Nile Red efflux. actives 0.44% (n = 330,000);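 active = plate passing quality check with inhibition over a set limit, or well fluorescence over plate mean plus 4 SD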;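 note: Nile Red retained in pooled yeast measured as flow cytometry median fluorescence; 0% = buffer negative control and 100% = Enniatin B positive control; higher means more Nile Red kept so more efflux inhibition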
Numbers without * were called inactive. Most compounds without a hit are left out; they make up all but 4.5% or so of the library.

O=C(CCSC1=NCCCN1)c1ccc(F)cc1 was read as Rtt109 Vps75 -9.6.
`COc1ccc(S(=O)(=O)NCCc2nnc3ccc(SCC(=O)Nc4nc(C)cs4)nn23)cc1` gave ALR inh 89.4*, Rce1 inhib inactive, Rtt109 Vps75 4.8, GRK2 inh 6.0, HDAC3 inhib 2.1 and Efflux pump inh 0.7.
C[C@@H](NCCCn1cnc2c(OCc3ccccc3)ncnc21)c1cccc2ccccc12 was read as Rtt109 Vps75 -13.0.
`c1ccc(Cn2nnnc2C(c2ccccn2)N2CCN(c3ccccc3)CC2)cc1` (centres undefined) gave ALR inh 98.5*, Rce1 inhib inactive, Rtt109 Vps75 6.1, GRK2 inh 0.0, HDAC3 inhib -12.1 and Efflux pump inh 0.0.
Screening CCNc1c(NS(=O)(=O)c2ccc(OC)cc2)c(=O)oc2ccccc12 returned ALR inh -10.0, Rtt109 Vps75 2.7, GRK2 inh 1.0, HDAC3 inhib 1.1 and Efflux pump inh 0.0.
COc1ccc(C(=O)CCC(=O)N2CCN(c3ccc(C)cc3)C(C)C2)cc1 (centres undefined) was read as ALR inh 99.0*, Rce1 inhib inactive, Rtt109 Vps75 -6.6, GRK2 inh 0.0, HDAC3 inhib 6.1 and Efflux pump inh -0.1.
Screening CCCCN(CC)CCNC(=O)c1cc2c(=O)n(C)c3ccccc3c2s1 returned ALR inh -14.4, Rce1 inhib inactive, Rtt109 Vps75 -13.1, GRK2 inh 0.0, HDAC3 inhib -37.0 and Efflux pump inh -0.3.
`COc1cc([C@H]2[C@@H]3CCCC[C@]3(O)CCN2CC(=O)Nc2ccc(C)cc2)ccc1O` gave ALR inh 20.7, Rce1 inhib inactive, Rtt109 Vps75 -3.8, GRK2 inh 3.0, HDAC3 inhib 8.3 and Efflux pump inh -0.2.
`Cn1ccnc1SC(=O)N1c2ccccc2Sc2ccccc21` gave ALR inh 98.5*, Rce1 inhib inactive, Rtt109 Vps75 -0.8, GRK2 inh 2.0, HDAC3 inhib 2.0 and Efflux pump inh -0.1.
For O=C(C1=C(O)C(=O)N(c2ccccc2)C1c1ccc([N+](=O)[O-])cc1)c1cccs1 (centres undefined) the results were ALR inh 89.3*, Rce1 inhib inactive, Rtt109 Vps75 -4.0, GRK2 inh 10.0, HDAC3 inhib 8.6 and Efflux pump inh -0.1.
Screening CN1CCN(CCCNC(=O)c2cc3c(-c4ccc(Cl)cc4)nn(C)c3s2)CC1 returned Rce1 inhib active, Rtt109 Vps75 30.3, GRK2 inh 0.0 and Efflux pump inh 0.1.
For Cc1cc(C)c(NC(=O)COC(=O)CCc2ccc(S(=O)(=O)N3CCCCC3)cc2)c(C)c1 the results were ALR inh -13.8, Rce1 inhib inactive, Rtt109 Vps75 -1.4, GRK2 inh 0.0, HDAC3 inhib 1.7 and Efflux pump inh 0.2.
For Cc1cccc(NC(=O)CSCC(=O)N2CCCc3ccccc32)c1 the results were Rce1 inhib inactive, Rtt109 Vps75 3.0, GRK2 inh 1.0, HDAC3 inhib 3.6 and Efflux pump inh 0.1.
COc1ccc(NC(=O)Nc2cccc3c2O[C@H](CN(C)C(=O)Nc2ccccc2)[C@@H](C)CN([C@H](C)CO)C3=O)cc1 was read as ALR inh -0.2, Rtt109 Vps75 16.2, GRK2 inh 0.0, HDAC3 inhib -3.9 and Efflux pump inh -0.2.
For O=C(CCSCCC(=O)NCc1ccco1)NCc1ccco1 the results were ALR inh 4.6, GRK2 inh 2.0, HDAC3 inhib 4.6 and Efflux pump inh -0.1.
O=C(CCN1C(=O)c2ccccc2S1(=O)=O)N1CCN(c2ccccc2)CC1 was read as ALR inh 87.8*, Rce1 inhib inactive, Rtt109 Vps75 5.7, GRK2 inh 0.0, HDAC3 inhib 4.1 and Efflux pump inh 0.1.
For O=C1C(Cc2ccc(O)cc2)NC(=S)N1c1ccccc1 (centres undefined) the results were ALR inh 27.3, Rce1 inhib inactive, Rtt109 Vps75 -3.4, GRK2 inh 0.0, HDAC3 inhib 0.7 and Efflux pump inh 0.1.
For CC(=O)NC(CC(=O)NC1CCCc2ccccc21)c1ccccc1 (centres undefined) the results were ALR inh -8.0, Rce1 inhib inactive, Rtt109 Vps75 57.4*, GRK2 inh 0.0, HDAC3 inhib 2.3 and Efflux pump inh 0.0.
For COc1ccc(CCN(Cc2cccs2)S(=O)(=O)c2ccc(C(=O)O)cc2)cc1OC the results were ALR inh 93.8*, Rce1 inhib inactive, Rtt109 Vps75 -2.5, GRK2 inh 0.0, HDAC3 inhib 1.6 and Efflux pump inh 0.1.
`CC(C)(/C=N/NC(=O)CSCc1ccccc1Cl)CCC#N` gave ALR inh 98.0*, Rce1 inhib inactive, Rtt109 Vps75 0.9, GRK2 inh 0.0, HDAC3 inhib -1.3 and Efflux pump inh -0.1.
O=C(Nc1ccccc1N1CCCC1)c1cc(S(=O)(=O)N2CCOCC2)ccc1Cl was read as ALR inh 48.7, Rce1 inhib inactive, Rtt109 Vps75 -3.5, GRK2 inh 0.0, HDAC3 inhib 1.5 and Efflux pump inh -0.1.
Cc1ccc(C(=O)N2CCCCC2)cc1S(=O)(=O)N1CCOCC1 was read as ALR inh -1.6, Rce1 inhib inactive, Rtt109 Vps75 -10.8, GRK2 inh 1.0, HDAC3 inhib -7.2 and Efflux pump inh 0.4.
For Cc1ccc2[nH]c(C(=O)O)c(-c3ccccc3)c2c1 the results were ALR inh 98.3*, Rce1 inhib inactive, Rtt109 Vps75 -1.9, GRK2 inh 1.0, HDAC3 inhib -3.8 and Efflux pump inh 0.1.
`O=C(NCCCn1ccnc1)c1nn2c(C(F)(F)F)cc(-c3ccccc3)nc2c1Cl` gave ALR inh -12.5, Rce1 inhib inactive, Rtt109 Vps75 -12.1, GRK2 inh 5.0, HDAC3 inhib -0.8 and Efflux pump inh 0.2.
`CC(C)c1ccc(SCc2noc(C(=O)NCC3CCCO3)c2C(=O)O)cc1` (centres undefined) gave ALR inh 96.9*, Rce1 inhib inactive, Rtt109 Vps75 12.0 and HDAC3 inhib 2.5.
For CCOc1cc(CNc2cccc3[nH]c(C)nc23)ccc1OC the results were ALR inh 98.3*, Rce1 inhib inactive, Rtt109 Vps75 -26.1, GRK2 inh 7.0, HDAC3 inhib 3.1 and Efflux pump inh 0.1.
For COC(=O)c1ccccc1-c1c2ccc(=N)cc-2oc2cc(N)ccc12 the results were Rtt109 Vps75 -292.7, GRK2 inh 0.0, HDAC3 inhib 3.8 and Efflux pump inh 115.5*.
For CC(CCc1ccc(O)cc1)NCCc1ccc(O)c(O)c1 (centres undefined) the results were ALR inh 99.1*, Rce1 inhib inactive, Rtt109 Vps75 9.2, GRK2 inh 0.0, HDAC3 inhib -10.5 and Efflux pump inh 0.1.
For Cc1ccccc1CSCCNS(C)(=O)=O the results were ALR inh 29.8, Rce1 inhib inactive, Rtt109 Vps75 0.4, GRK2 inh 4.0, HDAC3 inhib -4.3 and Efflux pump inh -0.2.
